PubChem BioAssay
Values joined by “and” are separate entries in the source; they are usually repeats but may differ in a detail not shown here. Equal values may be shown once. Active and inactive are the calls of the source.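 How the source made its calls, unless noted: active means compounds whose cell count with miR-34 switched on is under 0.7 times the count with it off; inactive means the rest.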

Test system: Aerobactin synthetase IucA (Klebsiella pneumoniae, hypervirulent)
Experiment: biochemical IucA inhibition screen of LOPAC library by absorbance (AID 1346212; call rule not given here;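 further: 100% = no compound wells and 0% = no enzyme wells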)
Conditions: IucA enzyme assay, absorbance (OD) readout; stronger effect = lower value; concentration not given here
For `C=CCN1CC[C@]23CCCC[C@H]2[C@H]1Cc1ccc(O)cc13`, the remaining activity was 94.8% (inactive).
With `COc1ccc2c(c1OC)C(=O)O[C@H]2[C@@H]1c2cc3c(cc2CCN1C)OCO3` the remaining activity was 110% (inactive).
With `CN1C[C@H](CNC(=O)OCc2ccccc2)C[C@@H]2c3cccc4c3c(cn4C)C[C@H]21` the remaining activity was 130% (inactive).

Test system: not listed separately
Experiment: viability loss with induced miR-34 in A549 – imaging, A549 dox-inducible miR-34, nuclei and caspase counts, primary screen (AID 1347080)
Conditions: A549 miR-34 inducible, Hoechst nuclei count, 48 h; stronger effect = lower value
For `CN(C)C(=S)SSC(=S)N(C)C`, the fold change was 0.701 (inactive).
In the case of `c1ccc2c(c1)Sc1ccccc1N2CC1CN2CCC1CC2` (centres undefined), the fold change is reported as 0.854 (inactive).
For `COc1ccc2c(c1OC)C(=O)O[C@H]2[C@@H]1c2cc3c(cc2CCN1C)OCO3`, the fold change was 0.977 (inactive).
For `CN1C[C@H](CNC(=O)OCc2ccccc2)C[C@@H]2c3cccc4c3c(cn4C)C[C@H]21`, the fold change was 0.705 (inactive) and 0.866 (inactive) and 0.969 (inactive).
With `COP(=S)(OC)Oc1ccc(Sc2ccc(OP(=S)(OC)OC)cc2)cc1` the fold change was 0.838 (inactive).

Same assay, conditions: A549 miR-34 inducible, Hoechst nuclei count, 48 h; measured here: relative caspase fold change +Dox/-Dox
Work on `CN(C)C(=S)SSC(=S)N(C)C` yielded a fold change of 4.9.
`c1ccc2c(c1)Sc1ccccc1N2CC1CN2CCC1CC2` (centres undefined) gave a fold change of 0.648.
`COc1ccc2c(c1OC)C(=O)O[C@H]2[C@@H]1c2cc3c(cc2CCN1C)OCO3` showed a fold change of 1.1.
In the case of `CN1C[C@H](CNC(=O)OCc2ccccc2)C[C@@H]2c3cccc4c3c(cn4C)C[C@H]21`, the fold change is reported as 1.05 and 1.44 and 0.756.
`COP(=S)(OC)Oc1ccc(Sc2ccc(OP(=S)(OC)OC)cc2)cc1` gave a fold change of 1.68.

Same assay, conditions: A549 miR-34 inducible, Hoechst nuclei count, 48 h; measured here: total cells with miR-34 induction; stronger effect = lower value
With `CN(C)C(=S)SSC(=S)N(C)C` the cell count was 7410.
With `c1ccc2c(c1)Sc1ccccc1N2CC1CN2CCC1CC2` (centres undefined) the cell count was 6390.
Compound `COc1ccc2c(c1OC)C(=O)O[C@H]2[C@@H]1c2cc3c(cc2CCN1C)OCO3` has a cell count of 10700.
With `CN1C[C@H](CNC(=O)OCc2ccccc2)C[C@@H]2c3cccc4c3c(cn4C)C[C@H]21` the cell count was 1820 and 6760 and 7430.
With `COP(=S)(OC)Oc1ccc(Sc2ccc(OP(=S)(OC)OC)cc2)cc1` the cell count was 9320.

Same assay, conditions: A549 miR-34 inducible, Hoechst nuclei count, 48 h; measured here: total cells without miR-34 induction
For `CN(C)C(=S)SSC(=S)N(C)C`, the cell count was 10600.
Work on `c1ccc2c(c1)Sc1ccccc1N2CC1CN2CCC1CC2` (centres undefined) yielded a cell count of 7490.
In the case of `COc1ccc2c(c1OC)C(=O)O[C@H]2[C@@H]1c2cc3c(cc2CCN1C)OCO3`, the cell count is reported as 10900.
In the case of `CN1C[C@H](CNC(=O)OCc2ccccc2)C[C@@H]2c3cccc4c3c(cn4C)C[C@H]21`, the cell count is reported as 2580 and 7810 and 7670.
Work on `COP(=S)(OC)Oc1ccc(Sc2ccc(OP(=S)(OC)OC)cc2)cc1` yielded a cell count of 11100.

Biological target: Mitogen-activated protein kinase 7 (Homo sapiens) (UniProt Q13164)
Sequence (Q13164 whole entry, looked up, the tested form may be a part): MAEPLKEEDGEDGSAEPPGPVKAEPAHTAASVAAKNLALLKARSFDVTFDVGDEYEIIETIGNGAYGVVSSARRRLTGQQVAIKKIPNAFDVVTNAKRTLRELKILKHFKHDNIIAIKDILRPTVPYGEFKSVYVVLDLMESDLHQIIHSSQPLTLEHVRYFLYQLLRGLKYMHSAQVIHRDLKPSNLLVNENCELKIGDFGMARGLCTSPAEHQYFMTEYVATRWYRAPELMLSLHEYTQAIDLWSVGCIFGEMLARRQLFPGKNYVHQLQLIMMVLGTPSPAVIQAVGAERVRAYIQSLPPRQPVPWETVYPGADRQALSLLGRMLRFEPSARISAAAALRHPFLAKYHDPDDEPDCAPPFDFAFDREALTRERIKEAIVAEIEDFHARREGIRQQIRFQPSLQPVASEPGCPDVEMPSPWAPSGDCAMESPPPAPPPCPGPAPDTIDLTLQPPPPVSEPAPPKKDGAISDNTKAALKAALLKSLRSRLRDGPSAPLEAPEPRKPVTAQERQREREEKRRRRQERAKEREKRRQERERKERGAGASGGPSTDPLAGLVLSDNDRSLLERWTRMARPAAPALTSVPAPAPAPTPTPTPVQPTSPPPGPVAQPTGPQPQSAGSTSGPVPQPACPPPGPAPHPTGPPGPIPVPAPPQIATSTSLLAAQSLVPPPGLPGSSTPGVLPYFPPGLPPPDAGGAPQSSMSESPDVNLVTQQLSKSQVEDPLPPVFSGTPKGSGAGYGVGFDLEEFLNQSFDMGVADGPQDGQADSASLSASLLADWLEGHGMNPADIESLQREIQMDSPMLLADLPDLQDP
Experiment: Gal4-ERK5 driven luciferase induction – cell-based, HTS, primary screen (AID 1508626;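 active means luciferase signal above three times the same-plate solvent-only control wells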;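 further: luciferase driven by Gal4-ERK5 fusion binding five Gal4 sites before minimal TATA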)
Conditions: HeLa Gal4-ERK5 transactivation, 18 h, at 5 µM, stronger effect = higher value
In the case of `CN(C)C(=S)SSC(=S)N(C)C`, the luciferase signal is reported as 64 AU (inactive).
For `CN1C[C@H](CNC(=O)OCc2ccccc2)C[C@@H]2c3cccc4c3c(cn4C)C[C@H]21`, the luciferase signal was 40 AU (inactive).
With `COP(=S)(OC)Oc1ccc(Sc2ccc(OP(=S)(OC)OC)cc2)cc1` the luciferase signal was 80 AU (inactive).

Test system: not listed separately
Experiment: galactose survival enhancers in mitochondrial complex I cybrids – cell-based, galactose medium, ATP luminescence, primary screen (AID 1645843;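 active means z-score of at least 1.8 in each of two replicates, scored against plate mean and spread of sample wells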;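 further: positive z means more ATP and so rescue of galactose-driven cybrid death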)
Conditions: complex I mutant cybrid cells, 72 h, stronger effect = higher value
For `c1ccc2c(c1)Sc1ccccc1N2CC1CN2CCC1CC2` (centres undefined), the z-score was -2.58 (inactive).
For `COc1ccc2c(c1OC)C(=O)O[C@H]2[C@@H]1c2cc3c(cc2CCN1C)OCO3`, the z-score was 0.055 (inactive).
For `CN1C[C@H](CNC(=O)OCc2ccccc2)C[C@@H]2c3cccc4c3c(cn4C)C[C@H]21`, the z-score was -1.27 (inactive) and -0.62 (inactive).
